Laboratory results: article PMC7819943, “Rice protein-binding microarrays: a tool to detect cis-acting elements near promoter regions in rice”
Over roughly 39,000 sequences, “fluorescence intensity (a.u.)” has its median near 4,300; the highest 2% begin near 39,000. This excerpt belongs to a sample that is enriched for the highest values.

biological target: T1, OsSMF1 (Oryza sativa, UniProt Q6ZLB0 1-436); assay: protein-binding microarray (RPBM); PBS, 2% BSA, 51.3 ng/ul salmon testes DNA, 50 uM zinc acetate, 200 nM TF, 25 C, 1 h; high values mean tight binding; details: protein: recombinant; tags: N-terminal polyhistidine and DsRed monomer fusion (pET32a); chain copies: 2; label: CyDye5-dUTP incorporated in the synthesized complementary strand; 3' TTTTT single-stranded linker to array surface; dsDNA, one strand shown
T1 sequence: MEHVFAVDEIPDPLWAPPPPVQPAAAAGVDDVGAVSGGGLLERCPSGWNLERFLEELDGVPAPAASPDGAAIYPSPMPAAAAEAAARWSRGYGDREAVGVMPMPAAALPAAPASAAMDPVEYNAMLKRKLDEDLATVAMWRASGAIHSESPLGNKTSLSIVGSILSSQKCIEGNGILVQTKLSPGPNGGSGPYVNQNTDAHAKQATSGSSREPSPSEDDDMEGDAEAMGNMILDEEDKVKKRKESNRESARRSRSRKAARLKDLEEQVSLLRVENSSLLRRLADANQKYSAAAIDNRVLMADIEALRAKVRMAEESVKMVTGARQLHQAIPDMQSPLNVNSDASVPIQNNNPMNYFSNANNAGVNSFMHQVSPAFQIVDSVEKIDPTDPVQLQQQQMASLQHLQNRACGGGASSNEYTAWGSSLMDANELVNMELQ
Method in brief: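 Polyhistidine-tagged DsRed fusions of transcription factors, joined at the N-terminus, were expressed in E. coli BL21-CodonPlus and isolated on Ni–NTA. They were incubated at 200 nM for 1 h at 25 °C on a custom Agilent array, double-stranded and BSA-blocked, in PBS with 2% BSA, salmon testes DNA and 50 µM zinc acetate. The binding signal is per-feature fluorescence intensity (arbitrary units) read on an Axon 4000B scanner after washing.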

Row | Sequence | binding signal
1 | ATTTCATAAAACTGCACATTCTGGGGTTCAAGTTGCAGAACGGAGTCACCTAGTGCAG | 3170 fluorescence intensity (a.u.)
2 | ATTACATACTAATTACATATGTAAGTGAGGTGTAACTACTCGGAGTCACCTAGTGCAG | 4160 fluorescence intensity (a.u.)
3 | TATGGTGATCCTAGCGATGAAACCGCCTAGCCCCGTTAGGCGGAGTCACCTAGTGCAG | 64600 fluorescence intensity (a.u.)
4 | ATGCTAACCAACTAAAATACTTTTCCATGTACCTTACAAGCGGAGTCACCTAGTGCAG | 60000 fluorescence intensity (a.u.)
5 | TTTTGGGCCTCCTGTGACCTACATGGGCCGCACTTCTTTCCGGAGTCACCTAGTGCAG | 25900 fluorescence intensity (a.u.)
6 | TCCACCACACGTGTCTATATCGCTTCCTTCCATTCCATCACGGAGTCACCTAGTGCAG | 7170 fluorescence intensity (a.u.)
7 | TGCAGCCGCCGACGCGGCGCGCCGACGCGATCTGAAACCCCGGAGTCACCTAGTGCAG | 3940 fluorescence intensity (a.u.)
8 | CCACGCGCTCTATAAGTAGACGGCTCTTCGGCGCGTGTCACGGAGTCACCTAGTGCAG | 3400 fluorescence intensity (a.u.)
9 | GAACGGTAGAATGATTATTGCTCCTTCAGTTTTCGAGTAACGGAGTCACCTAGTGCAG | 3320 fluorescence intensity (a.u.)
10 | GTAACTAAAGATACAAAATTATTAGTGTAACCGGAGGCATCGGAGTCACCTAGTGCAG | 34600 fluorescence intensity (a.u.)
11 | GCACATGACTGTGCAAACGCTGTTCCTGATCTGAGTAAGACGGAGTCACCTAGTGCAG | 4170 fluorescence intensity (a.u.)
12 | TCACCAGCGTCCGGTCAGCCATGGCGCTGAGTGGCCTCTTCGGAGTCACCTAGTGCAG | 21000 fluorescence intensity (a.u.)
13 | GAAATTTTCAGGGTGTTACATAGATCAACTGAATTCCTTACGGAGTCACCTAGTGCAG | 3550 fluorescence intensity (a.u.)
14 | GTAGTACCATGTATTAGATGGACTTCTCCACGTTTCTCTGCGGAGTCACCTAGTGCAG | 4980 fluorescence intensity (a.u.)
15 | AACCTCCATCTCCCGCCCAGTGCCGCCGCGCCACGTCACCCGGAGTCACCTAGTGCAG | 39100 fluorescence intensity (a.u.)
16 | GTAAACGCATGCCTTTTCGCAAATTTGTAAAACGAAACGACGGAGTCACCTAGTGCAG | 31500 fluorescence intensity (a.u.)
17 | GCCATCCAACTATTTTCATGGATCAACATCATAGTAGTATCGGAGTCACCTAGTGCAG | 3140 fluorescence intensity (a.u.)
18 | AACACACTAGTAATACGAATCTGAATATGGTACTAGGATACGGAGTCACCTAGTGCAG | 64200 fluorescence intensity (a.u.)
19 | CCAGCAGCCCCTCTCTCATCCATGGTAGTGCTCTGTCATGCGGAGTCACCTAGTGCAG | 3400 fluorescence intensity (a.u.)
20 | TTTGATGGTGGTTTTGGCTGACGTGGCACCTACATGGCATCGGAGTCACCTAGTGCAG | 42900 fluorescence intensity (a.u.)
21 | GAATTACAAGGATGGTAAGGTTTGGTCTTTCAAAGTCTTACGGAGTCACCTAGTGCAG | 40100 fluorescence intensity (a.u.)
22 | GCTACTAAGGAGTACTACAATATTGCATCATCGTCATCATCGGAGTCACCTAGTGCAG | 6340 fluorescence intensity (a.u.)
23 | TGGGAGAGGGTAGTAGGTGGGCCGAGGTACACACGTGGGGCGGAGTCACCTAGTGCAG | 5560 fluorescence intensity (a.u.)
24 | TCCCTCCCTCCGCCGCGCCACGCCCACCCACGCATCCATCCGGAGTCACCTAGTGCAG | 4110 fluorescence intensity (a.u.)
25 | TATATTCGTGTCATTTAGATACCATACCACATCCTGCTACCGGAGTCACCTAGTGCAG | 3240 fluorescence intensity (a.u.)
26 | TGGCCCAACACATCAACGTTACATCACGGGCTTTAACGTTCGGAGTCACCTAGTGCAG | 3290 fluorescence intensity (a.u.)
27 | ACGGTAGGAGCTGCAGCGGTCGGGGTGGGAGCAGGGGTCGCGGAGTCACCTAGTGCAG | 3440 fluorescence intensity (a.u.)

Row | Sequence | binding signal
28 | CCGCGCCACCTCATGCCGTGACGTGCAGATCCCCTCCTCCCGGAGTCACCTAGTGCAG | 7890 fluorescence intensity (a.u.)
29 | GTTCCATTCCAATCCCATGAAAGCAACAGCGCTGCCTATCCGGAGTCACCTAGTGCAG | 35800 fluorescence intensity (a.u.)
30 | TGCCAATGGTGTGTGCAATTGCAACATGCGTTTGGTTGTGCGGAGTCACCTAGTGCAG | 4100 fluorescence intensity (a.u.)
31 | TAGAGAAAGCAAAGCACATACATAGGCTAATTCTCCTTTACGGAGTCACCTAGTGCAG | 39200 fluorescence intensity (a.u.)
32 | GTGGAAAAGCCAAAGGCAAAGGCAAACCACGCGTCTCTCTCGGAGTCACCTAGTGCAG | 17400 fluorescence intensity (a.u.)
33 | TCGCACCAAGAATTGTTCACCTACCTTCAAAGTTCCAACACGGAGTCACCTAGTGCAG | 63300 fluorescence intensity (a.u.)
34 | ATCCTGTCACGGTCAGCCACGTCGCGGAGGGCAGTGCGACCGGAGTCACCTAGTGCAG | 4580 fluorescence intensity (a.u.)
35 | ACCACCACCTCGGCATCTCCTCGTCCTCGAGCCCAATACTCGGAGTCACCTAGTGCAG | 3660 fluorescence intensity (a.u.)
36 | ATCAGCAACAATCAGGCTCCTGTGCGGTAAGTCCAACATTCGGAGTCACCTAGTGCAG | 6700 fluorescence intensity (a.u.)
37 | TATATATTATACCATTAATGACTGATCCTACCCTCTCATACGGAGTCACCTAGTGCAG | 3290 fluorescence intensity (a.u.)
38 | TAACATCATGTCTAGTTTGTTACCCTATCAAGACTAAAACCGGAGTCACCTAGTGCAG | 42600 fluorescence intensity (a.u.)
39 | ATGTATTTTATGACAACAGAGTAAACAATGTGATATACATCGGAGTCACCTAGTGCAG | 3220 fluorescence intensity (a.u.)
40 | ACTGCTCACGCCTTAACTGCGCGTCTTAAGGTGGCGTGGCCGGAGTCACCTAGTGCAG | 4310 fluorescence intensity (a.u.)
41 | TCATCTGGTACAAAATATATAGGACATCAATCATGGGGAACGGAGTCACCTAGTGCAG | 26200 fluorescence intensity (a.u.)
42 | CACTCCTCTGCTGCTCGTCGTCAATGCCATCCTCATCATGCGGAGTCACCTAGTGCAG | 3330 fluorescence intensity (a.u.)
43 | TTGCTTGCGAGCAAAGGTGGAGTTCATGCCCTCATCATATCGGAGTCACCTAGTGCAG | 3710 fluorescence intensity (a.u.)
44 | TTGCGACGGCCATCCTCCGCGCGCGTGACACCAACGCCACCGGAGTCACCTAGTGCAG | 4880 fluorescence intensity (a.u.)
45 | AGCAAGCAAAGCCGAAGAATTGTTACACGGCCAAAGTGGACGGAGTCACCTAGTGCAG | 41200 fluorescence intensity (a.u.)
46 | TTTAATTATATTATCACTGACATGTGGGTCCCACTATATGCGGAGTCACCTAGTGCAG | 4330 fluorescence intensity (a.u.)
47 | AATAAACCATGGTGTTTGTATTGGTGTGTTGGTGACTACGCGGAGTCACCTAGTGCAG | 3880 fluorescence intensity (a.u.)
48 | AGCTGTGTTGCTAATTGTGGCATTGTGATGTGATGATCCCCGGAGTCACCTAGTGCAG | 3160 fluorescence intensity (a.u.)
49 | TACCTTACCTGTACGGCAGGCATGCATGTTACTCCAGTAGCGGAGTCACCTAGTGCAG | 39800 fluorescence intensity (a.u.)
50 | AATCTCACCCATCCACGTGTCCCCAGATCTCATCCCCATCCGGAGTCACCTAGTGCAG | 18700 fluorescence intensity (a.u.)
51 | TCACTCAAATTTACAGTGCATTTTCTTGTAAGTTACAGTGCGGAGTCACCTAGTGCAG | 4800 fluorescence intensity (a.u.)
52 | TGTTAAATTCGTCTCGCAAAATAGCCTAAGGGTTATAGAACGGAGTCACCTAGTGCAG | 40500 fluorescence intensity (a.u.)
53 | TGCTGCTCTTGACACCACGTCGTTGCTGCCCTGCTTCCACCGGAGTCACCTAGTGCAG | 3810 fluorescence intensity (a.u.)
54 | CTATACTATTAATATATGGTCTCATCTGTCATACATATATCGGAGTCACCTAGTGCAG | 3830 fluorescence intensity (a.u.)
